# This is a sample that favours compounds with a hit; in the whole collection about 7.3% have one here.
# FLuc counter: counter-screen for miR-21 project: firefly luciferase inhibitors or activators; P08659; purified FLuc, Km substrates, luminescence inhibition; Potency, µM (series often up to 57.5 µM), for inactives: top-dose activity change, negative = inhibition, hits mostly inhibitors; 6.9% of 360,000 active; AID 588342;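 also: plate controls were vehicle for no effect and reference inhibitor for full effect; nearly all actives have a fitted effect of over 55% in size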
# Target sequence (P08659 whole entry, looked up): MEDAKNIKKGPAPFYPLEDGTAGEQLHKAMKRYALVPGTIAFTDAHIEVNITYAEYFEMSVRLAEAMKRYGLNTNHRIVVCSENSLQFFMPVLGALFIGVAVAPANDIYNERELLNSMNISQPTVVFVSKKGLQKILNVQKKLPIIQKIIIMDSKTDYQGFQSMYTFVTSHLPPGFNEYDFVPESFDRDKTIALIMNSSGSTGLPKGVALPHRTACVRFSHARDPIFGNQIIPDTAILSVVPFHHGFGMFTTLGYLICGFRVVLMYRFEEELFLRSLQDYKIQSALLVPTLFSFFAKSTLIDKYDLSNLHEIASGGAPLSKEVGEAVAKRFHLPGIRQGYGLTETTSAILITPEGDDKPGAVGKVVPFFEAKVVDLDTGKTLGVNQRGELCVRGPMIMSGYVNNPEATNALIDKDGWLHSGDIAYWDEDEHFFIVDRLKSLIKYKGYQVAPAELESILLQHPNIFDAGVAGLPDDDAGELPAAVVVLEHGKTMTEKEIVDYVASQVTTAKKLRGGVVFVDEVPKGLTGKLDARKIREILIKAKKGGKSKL
#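 Biochemical qHTS of compounds, final roughly 60 µM downward over six points, against 10 nM purified firefly luciferase using Km concentrations of substrates (10 uM D-luciferin, 10 uM ATP) in Tris acetate pH 7.5 buffer; luminescence output.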
# Luc counter: counter-screen: inhibitors of Kinase-Glo firefly luciferase; Potency, µM (doses to about 38.3 µM), for inactives: at the top dose activity change, negative = inhibition, actives largely listed as inhibitors; 0.28% of 200,000 active; Q27757; Kinase-Glo luciferase, ATP luminescence, 8 min; also: % is scaled to controls: 0 for no effect and ±100 for the full control effect; nearly all actives have a fitted effect of over 60% in size
#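 Inhibition of Kinase-Glo luciferase light generation was assessed at 10 uM ATP in pH 7.2 imidazole buffer, with luminescence measured after eight minutes at ambient temperature.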
# NPC1 prom act: activators of NPC1 promoter; Huh7 NPC1 promoter luciferase reporter, 24 h; Potency, µM (series often up to 9.22 µM), for the others: at the highest dose activation, actives largely listed as activators; 2.4% of 320,000 active; also: % of control where 0% means no effect; nearly all actives have a fitted effect of over 60% in size
#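 Readout is luciferase luminescence, reflecting NPC1 promoter activation in stably transfected Huh7 cells after 24 h compound exposure at 37 °C in reduced-serum medium with 10% FBS.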
# Rab9 promoter act: activators of Rab9 promoter. Huh7 Rab9 promoter-luciferase reporter, luminescence, 24 h. Potency, µM (highest dose often 9.22 µM), without a hit: at the highest dose activation, negative = inhibition, most hits filed as activators. 2.8% of 320,000 active. AID 485297; also: % of control where 0% means no effect; nearly all actives have a fitted effect of over 60% in size
#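 Huh7 cells stably carrying a Rab9 promoter-luciferase reporter, 1500 cells per well in OP-MEM I with 10% FBS, treated with compound 24 hours at 37C. Luciferase activity read by luminescence after 10 minutes with Amplite reagent.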
# SMN2 splice enh: SMN2 splice variant enhancement. 2.8% of 210,000 active. Potency, µM (highest dose often 46.1 µM), for inactives: at the top dose activity change, positive = activation, usual class: activators. HEK293 SMN2-luciferase splicing reporter, luminescence, 30-36 h; also: % of control where 0% means no effect; nearly all actives have a fitted effect of over 55% in size
#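 HEK293 cells carry an SMN2 […]–luciferase reporter in which exon 7 inclusion puts luciferase in frame. Cells were plated 10-12 h before compound addition, then incubated 30-36 h at 37C. ONE-Glo luminescence was read; sodium butyrate at 4.5 mM final served as control.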
# ELG1 genotoxic: genotoxicity induction in ELG1-luciferase HEK293T cells; Potency, µM (series often up to 46 µM), without a hit: top-dose activity change, positive = activation, usual class: activators; AID 504466; HEK293T ELG1-luciferase reporter, luminescence, 16 h; 1.3% of 330,000 active; also: % of control where 0% means no effect; nearly all actives have a fitted effect of over 60% in size
#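 ELG1-luciferase HEK293T cells, 2,000/well; compound pinned in; 16 hr, 37 °C, 5% CO2; ONE-Glo, 30 min RT; luminescence on CCD imager.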
# The depositor's hits bear a star; ? = inconclusive; nt = no result given; [ ] = dose if it differs, or a comment. Calls follow the shape of the dose curve; as a rule, active = well fitted curve in the direction sought with a large enough effect; inconclusive = small, poorly fitted or top-dose-only effect, or another doubt; inactive = no such curve, though single readings can be large; an effect the other way counts as inactive or inconclusive. Potency is read from the fitted curve at half-maximal effect.
SMILES,FLuc counter,Luc counter,NPC1 prom act,Rab9 promoter act,SMN2 splice enh,ELG1 genotoxic
c1ccc(-c2csc(NNC3=NCCCCC3)n2)cc1,15µM*,-6%,0%,12%,-1%,?
Cc1ccc2oc(-c3cccc(NC(=O)c4cccc5c(Cl)cccc45)c3)nc2c1,-5%,nt,nt,nt,-6%,nt
C=CCn1c(NCc2ccc(OC)cc2O)nc2ccccc21,19µM*,nt,?,?,nt,13%
O=C(/C=C/c1ccc(Br)cc1)c1ccc(NC(=O)c2ccco2)cc1,?,-1%,1%,11%,3%,1%
COc1cc(O)c2c(=O)c3c(OC)c(O)ccc3oc2c1,19µM*,-1%,2%,8%,nt,?
CSc1ccccc1C(=O)C1CCCN(S(=O)(=O)N(C)C)C1 (centres undefined),-2%,4%,-1%,-7%,nt,-4%
COc1cc(-c2nc3ccc(N4CCN(C)CC4)cc3[nH]2)cc(OC)c1OC,13µM*,-4%,0%,-5%,16µM*,7.3µM*
COc1ccc(CC2(CO)CCN(Cc3ccc4c(c3)CCO4)CC2)cc1,3%,nt,6%,2%,nt,-1%
CC(C)OC(=O)Nc1ccc(-c2ccc(NC(=O)OC(C)C)cc2Cl)c(Cl)c1,2%,nt,-2%,3%,nt,2%
Brc1ccc(C=Nc2ccc(Nc3ccccc3)cc2)s1,24µM*,1%,-11%,-4%,17%,7%
COCCn1cnnc1SCC(=O)Nc1cc(C)on1,nt,nt,nt,nt,nt,5%
Cc1oc(/N=C/c2ccc(Cl)cc2)c(C#N)c1C,11µM*,-3%,9%,-12%,21%,-1%
CCN1CCN(C(=O)c2cc(COc3ccc(C(C)=O)cc3OC)on2)CC1,12µM*,nt,2.2µM*,3.2µM*,nt,?
CC(C)c1ccc(NC2CCCN(C(=O)CN3C(=O)CSC3=O)C2)cc1 (centres undefined),-1%,nt,1%,1%,nt,0%[9.26 µM]
COc1ccc(C)cc1C1=Nc2ccccc2C1(C)C,-5%,-6%,-3%,2%,-39%,2%
CN(C)c1nc(-c2ccccc2)ncc1S(=O)(=O)c1ccccc1,?,-4%,0%,0%,-3%,-6%
Cc1ccc(NC(=O)c2c(C)nc(Nc3nc4ccccc4o3)nc2C)cc1,1%,-3%,-1%,-1%,-8%,2%
Cc1nnc(Oc2ccccc2)c2ccccc12,?,1%,-3%,15%,-17%,17%
Cc1ccc2[nH]c(-c3cccc(F)c3)cc(=O)c2c1,13µM*,0%[39.9 µM],-5%,-11%,-2%,15µM*
CCN(CCS(=O)(=O)c1ccc(Cl)cc1)C(=O)Nc1ccccc1,1%,nt,-3%,-4%,nt,1%
Cc1ccc(OCc2nc(-c3cccnc3)no2)cc1C,?,-5%,14%,17%,15%,11%
CCn1c(-c2cc(-c3cccc(OC)c3)nc3ccccc23)n[nH]c1=S,24µM*,-4%,-2%,-1%,2%,3%
O=C(O)CCCC(=O)Nc1ccc(OCc2nc3ccccc3s2)cc1,17µM*,1%,3%,18%,-11%,?
CC(=O)C1=C(O)C(=O)N(CCCN2CCOCC2)C1c1ccccc1[N+](=O)[O-] (centres undefined),?,nt,?,26%,nt,3%
CC(=O)Nc1nc(C)cs1,-2%,0%,-5%,0%,-7%,4%
SMILES,FLuc counter,Luc counter,NPC1 prom act,Rab9 promoter act,SMN2 splice enh,ELG1 genotoxic
CCOC(=O)c1ccc(NC(=S)Nc2ccccn2)cc1,-19%,0%,?,25%,12%,15µM*
COc1ccc([C@H]2Cc3cc(O)cc(O)c3C(=O)O2)cc1O,nt,nt,nt,nt,nt,5.2µM*
COc1ccc(NC(=O)c2sc(SCc3ccccc3)nc2N)cc1,?,7%,16%,19%,-1%,-3%
O=C(CSc1ccccc1)Nc1ccc(-c2nc3ccccc3[nH]2)cc1,?,0%,2.2µM*,3.2µM*,8.9µM*,?
CC(C)(C)NC(=O)C(c1ccncc1)N(C(=O)CNC(=O)c1ccco1)c1ccc(F)cc1 (centres undefined),0%,nt,-5%,-4%,nt,2%
O=C(Cn1nc(C(F)(F)F)c2c1CCCC2)Nc1cccc(Cl)c1,-17%,nt,nt,nt,nt,nt
O=c1cc(-c2ccccc2)c2cc(Cl)c(O)c(CN3CCOCC3)c2o1,0%,nt,1%,-1%,nt,1%
CCCCc1c(C)c(C#N)c2[nH]c3ccccc3n2c1=O,2%,-3%,0%,-7%,nt,-12%
COc1ccc2[nH]c(C(=O)Nc3ccc4c(c3)OCO4)cc2c1,4.8µM*,nt,3.2µM*,2.8µM*,nt,17%
CC(NC(=O)c1ccccc1NC(=O)c1ccco1)C(=O)O (centres undefined),21µM*,1%,0.56µM*,0.32µM*,0.32µM*,?
O=C(N/N=C1\CCCc2ccccc21)c1ccccc1Cl,?,-3%,?,?,?,?
O=C(NNc1nc2ccccc2s1)Nc1ccccc1,?,0%,3.2µM*,?,14µM*,?
O=C(O)c1ccc(N/N=C/c2cccc3cccnc23)cc1,0.76µM*,nt,0.32µM*,0.28µM*,nt,?
Cc1noc(C(=O)Nc2cccnc2Cl)c1Cl,4%,nt,-3%,12%,nt,1%
CC(C)OC(=O)Nc1ccc2c(c1)N(C(=O)N1CCN(C)CC1)c1ccccc1CC2,6µM*,nt,?,?,nt,?
Cc1cc(=O)oc2cc(OCC(=O)N3CCN(c4ccccc4)CC3)c(Cl)cc12,19µM*,nt,-1%,2%,nt,0%
CCC(C)(C)NC(=O)C(c1ccc(C)o1)N(C(=O)c1csnn1)c1cccc(F)c1 (centres undefined),-2%,1%,-4%,-6%,10%,1%
CCOC(=O)c1ccc2c(c1)n(CC)c(C)[n+]2CC,-3%,-4%,0%,-1%,-6%,-2%
COC(=O)c1ccc(NC(=O)C(=O)c2cccn2C)cc1,1.9µM*,13µM*,0.4µM*,0.35µM*,0.89µM*,?
CC(=O)C(C)Oc1ccc2c3c(c(=O)oc2c1)CCCCC3 (centres undefined),21µM*,-5%,?,2.8µM*,?,9.2µM*
COCC(=O)Nc1nc2ccc(C)cc2s1,9.5µM*,-19%,2.5µM*,1.1µM*,10µM*,2.1µM*
CCCCCCCc1ccc(-c2ccc(O)cc2)nc1,19µM*,-1%,?,3.2µM*,14µM*,?
CC(C)(C)c1ccc(-c2noc(CCC(=O)N3CCOCC3)n2)cc1,2.4µM*,2%,?,1.8µM*,?,?
Cc1cc(C)n2cc(-c3ccc(Cl)cc3)c(C(=O)O)c2n1,?,1%,2.8µM*,2.5µM*,13µM*,16µM*

# Assay outcomes deposited in PubChem BioAssay by National Center for Advancing Translational Sciences (NCATS).
